Experimental data: PubChem BioAssay
Activity calls are given as the source filed them.

Experiment: S. cerevisiae RM11-1a growth modifiers, primary screen, strain RM11-1a, OD600, basal, 24 h (AID 1177);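 note: cultures grown under basal conditions with no added stressor; test concentration not given here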
Settings: OD600, 24 h, higher = more signal, called active from +8 up or from −8 down

z-score, inactive:
CC(C)c1ccc(NN2C(C(O)C(C)c3ccccc3)C=CC3C(=O)N(c4ccccc4)C(=O)C32)cc1 (centres undefined) 0.208
CC(C)C[C@@H]1NC(=O)[C@@H]2C[C@H](C(=O)NCCCCCCNC(=O)CS)[C@H](c3ccc(O)cc3)N2C1=O 0.199
COC(=O)Cn1c(C(=O)N(C)C)cc2c1C[C@H]1CN(C(=O)c3ccccc3)[C@@](Cc3ccccc3)(C(=O)OC)[C@@H]21 -0.161
COCCOC(=O)N1C(=O)[C@@]2(c3cc(C#CCC(C(=O)OC)C(=O)OC)ccc31)[C@H](c1ccc(O)cc1)N1[C@H](c3ccccc3)[C@H](c3ccccc3)OC(=O)[C@H]1[C@@H]2C(=O)N1CCc2cc(OC)c(OC)cc2C1 0.494
Cc1ccc(S[C@]2(C(=O)NCc3ccccc3)CC(=O)N(Cc3ccccc3C(F)(F)F)[C@@H]2c2ccc(CO)cc2I)cc1 -1.54
O=C1C2C=CC(C(O)C3CCCCC3)N(Nc3ccccc3F)C2C(=O)N1c1ccccc1 (centres undefined) -0.375
CC[C@H]1C2=C3C(CC[C@H]4C(OCc5ccc(F)cc5C(F)(F)F)OC[C@](C)([C@@H]34)N(C(=O)OC(C)(C)C)C2)C(COC(C)=O)C1COC(C)=O (some centres undefined) 0.348
CC1CC/C=C\[C@H]2OC34C=CCN(CCN5CCOCC5)C(=O)[C@H]3N(C(CO)C(C)C)C(=O)[C@@H]4C2C(=O)O1 (some centres undefined) -0.459
COC(=O)C[C@H]1O[C@]2(C(=O)N(C)c3ccccc32)[C@@H](C)[C@@H]1[Si](C)(C)c1ccccc1 -0.136
